Measured values from ChEMBL document CHEMBL4513216, “Probing the Open Global Health Chemical Diversity Library for Multistage-Active Starting Points for Next-Generation Antimalarials” (ACS Infect Dis, 2020).
Screen size: about 69,000 compounds; about 8,600 (12%) showed an effect of 50% or more. Shown is part of a subset that was picked to be rich in strong results.

Tested on: Plasmodium berghei
Assay: Screen against P. berghei liver stage (PbLuc), transformed with Luciferase, at 10uM
Assay type: functional, HepG2
Details: tested at 10 uM

Row | Compound | INHIBITION [%]
1 | C1CCN(c2nc(N3CCOCC3)nc3[nH]nnc23)CC1 | 36.7
2 | Cn1cc(I)c(C(=O)NCCCn2cc(Br)cn2)n1 | 26.8
3 | COc1cccc(CCNS(=O)(=O)c2ccc(NC(C)=O)cc2)c1 | 22.9
4 | Cc1nc(C)n(CC2CCCN2c2ncnc3sc(C)c(C)c23)n1 (stereo not given) | -11.6
5 | CN(Cc1ccc(N2CCOCC2)cc1)Cc1noc(C(C)(C)C)n1 | -8.51
6 | CCn1nc(C)c2nnn(CC(=O)Nc3ccc(C)c(C)c3)c(=O)c21 | 11
7 | Cc1ccc(-c2noc(CN3CCc4nn(C)c(=O)cc4C3)n2)cc1 | -11.4
8 | O=S(=O)(N1CCCCC1)N1CCc2nc(C3CCNCC3)ncc2C1 | 22.2
9 | CC(C)C1CN(S(C)(=O)=O)CCCN1Cc1ccc(F)cc1 (stereo not given) | 24.3
10 | CCn1cc(-c2nn3c(C(F)(F)F)nnc3s2)cn1 | -11.4
11 | Cc1ccc(C2COCCN2C(=O)c2cccc(N(C)C)c2)o1 (stereo not given) | 32.9
12 | CN1CC(=O)N(c2ccsc2)CC12CCN(C(=O)CC1CCCC1)C2 (stereo not given) | 21.8
13 | Cc1nc(CN2CCCN(C(=O)CCc3ccco3)CC2)cs1 | 12.7
14 | O=C(CCOc1ccc(F)cc1)N1CCCC1Cn1cccn1 (stereo not given) | 30.6
15 | CCN1CC(CN(C)Cc2nc(-c3ccc(F)cc3)oc2C)CC1=O (stereo not given) | 34.2
16 | Cn1cc(CN2C[C@@H]3COC[C@]3(COc3ccc(C#N)cn3)C2)cn1 | -43.2
17 | Cc1nccn1CCC(=O)N1CCCN(c2ccccc2)CC1 | 28.7
18 | C[C@@H]1CN(S(=O)(=O)c2ccc(F)cc2Cl)C[C@]1(C)O | 5.94
19 | CN(C(=O)Nc1cccnc1)C1CCN(c2ccc(Cl)cc2)CC1 | 60.4
20 | COc1ccc(C)cc1NC(=O)Nc1cnc(N2CCOCC2)nc1 | 50.2
21 | CSCCC1c2nc[nH]c2CCN1Cc1[nH]c2ccc(F)cc2c1C (stereo not given) | 17.9
22 | CN(C)c1ccc(-c2cc(C(=O)O)cc(S(=O)(=O)NC3CC3)c2)cc1 | 84.9
23 | CC[C@H](C)[C@H](N)C(=O)N1CC(=O)c2sc(Nc3ccc(F)cc3)nc2C1 | 14.5
24 | Cc1nc(C2CCCN(C(=O)CCn3ccccc3=O)C2)no1 (stereo not given) | 29.7
25 | CCn1nc2c(cc1=O)CN(CCOc1ccccc1C#N)CC2 | 2.4
26 | OC1CCCN(CCNc2ncc(Cl)cc2F)C1 (stereo not given) | 22.1
27 | Cn1cc(C(=O)N2CC[C@@H]3[C@@H]2CCN3c2ncc(F)cn2)cn1 | 2.4
28 | CN(Cc1nnc2n1CCC2)C(=O)c1ccc2c(c1)OCCCO2 | 26.4

Row | Compound | INHIBITION [%]
29 | N#CCSCCCN1CCN(C(=O)c2cccc(Cl)c2)CC1 | 10.7
30 | COc1ccc(CNCc2ccnc(N3CCCC3)c2)c(OC)c1 | 41.45
31 | CC(C)NC(=O)C1CN(C(=O)Nc2ccccc2)CC12CCOCC2 (stereo not given) | 17.6
32 | CC(C)N(Cc1ccccc1)C(=O)NCCNC(=O)c1cccnc1 | -17.8
33 | CC(=O)N1CCC(c2nccnc2C)CC1 | -16.1
34 | CCCN1CCN(C(=O)c2ccc(Cl)cn2)[C@H]2CS(=O)(=O)C[C@H]21 | 37.6
35 | CCC[C@H]1CN(S(=O)(=O)N(C)Cc2ccccc2)C[C@@H]1N | 77.5
36 | COc1ccc(CNC(C)c2cnc3cc(C)nn3c2C)cc1 (stereo not given) | 28.4
37 | CCC(Nc1ccc(Oc2cccc(C#N)c2)cc1)C(N)=O (stereo not given) | 39.7
38 | CC(C)COCC(NC(=O)c1ccccn1)c1ccco1 (stereo not given) | 8.25
39 | Cc1nc(CC(=O)N2CCCC2c2nc(-c3ccccc3)no2)cs1 (stereo not given) | 38.2
40 | CN(C)CCOc1ccc(N(C)S(=O)(=O)c2cnn(C)c2)cc1 | 32.3
41 | c1cc(CN2CCOCC3(C2)CN(Cc2nccs2)CCO3)ccn1 (stereo not given) | 34.4
42 | O=C(c1c[nH]c(=O)[nH]1)N1CCc2ccccc21 | 90.7
43 | CC(NC(=O)NCCn1ccnc1)c1ccc2c(c1)OCCO2 (stereo not given) | 31.8
44 | Cc1ccc(CN2CCC3(CC2)C(=O)N(CC(C)C)CCN3C)o1 | 39.5
45 | O=C(c1ccccc1)N1CCCC2(CCN2Cc2cccc(F)c2)C1 (stereo not given) | 61.1
46 | Cn1c(CCNc2nccnc2C#N)nc2ccc(F)cc21 | 67.3
47 | N#Cc1cc(F)c(NCCc2ccc(F)cc2)c(F)c1 | 23.9
48 | COCCN1CCc2cc(C(=O)NC(C)C)c(NCC3CC3)nc2CC1 | 70.8
49 | CCN(Cc1noc(C)n1)C(=O)CCn1c(C)cc2ccccc21 | 58.5
50 | CCC(CC)CN1CCC(n2cc(C3CCCC3)nn2)CC1 | 60.4
51 | Cc1ccc(C(=O)N2CCN(Cc3ccc(C#N)cc3)CC2)n1C | 54.4
52 | N#Cc1cccc(N2CC3(CCN(C(=O)c4ccncc4)C3)CC2=O)c1 (stereo not given) | 21.5
53 | Cc1noc(C)c1CN1CCCC2(C1)CN(Cc1nccn1C)CCO2 (stereo not given) | 10
54 | CNC(=O)[C@H]1C[C@H]2OCC[C@H]2N(Cc2ccc(F)cc2)C1 | 33
55 | CC(C)NC(=O)Cn1cc(-c2ccccc2)cn1 | -16.7
